Data reported in PubChem BioAssay (NCI).
Several values for one entry are separate records, joined by “and”; a condition that tells them apart may be missing. Equal values may be shown once. This is part of a sample that, as a whole, favours compounds with a hit. Of some 83,000 tested, about 20% had one in any assay.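 Method: cells in 96-well plates; compound added at one concentration; 48 h incubation; percent growth measured; values under 10 scored active.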 Unmarked numbers belong to inactive results. Activity calls are given as the source filed them.

Test system: K-562 leukemia
Assay: NCI-60 one-dose screen, 48 h (100 = growth as untreated, 0 = no growth, -100 = all killed)
Conditions: 10 µM unless noted

SMILES	growth
Cc1c(C(C)(C)O)cn2ncnc(Oc3ccc(NC(=O)Nc4ccc(Cl)c(C(F)(F)F)c4)cc3)c12	14.9%
Cc1ccc(C(=O)N(CCCN)[C@@H](c2nc3cc(Cl)ccc3c(=O)n2Cc2ccccc2)C(C)C)cc1	-30.6% (active)
O=c1ccc2nc(-c3ccccn3)nn(-c3ccccc3)c-2c1	-8.79% (active)
COc1ccc(-c2ccc(-c3ccc(C(=N)N)cn3)o2)cc1Cl	-40.3% (active)
Cc1ccc(Nc2nc(-c3cc(O)c(C)c(C)c3O)cs2)cc1	66.5%
COC(=O)/C=C1/SC(N2N=C(c3cccs3)CC2c2ccc(F)cc2)=NC1=O (stereo unspecified)	5.16% (active)
COC(=O)c1[nH]nc(OC)c1C1(C(C#N)c2nc3ccccc3s2)CCCc2ccccc21 (stereo unspecified)	92.4%
CCOC(=O)c1c(-c2ccc(C)cc2)c(C#N)c(=O)n(-c2cccc(C(F)(F)F)c2)c1N	97.8%
COc1cc2nc3cc([N+](=O)[O-])ccc3c(NCCNCC(C)(C)O)c2cc1OC	1.28% (active)
Cc1ccc(C(=O)Nc2ccc(CN3CCN(C)CC3)c(C(F)(F)F)c2)cc1C#Cc1cnc(N)cc1C#N	-41.5% (active)
OCCN1CCN(CC/C=C2\c3ccccc3Sc3ccc(Cl)cc32)CC1	-90.8% (active) and -68.9% (active)
CCCCCCNC(=O)Oc1ccc(/C(=C(/CC)Cc2ccccc2)c2ccc(OCCCN(C)C)cc2)cc1	7.11% (active)
O=c1cc(N/N=C/c2ccc(F)cc2)c2cc(Cl)ccc2[nH]1	2.38% (active)
O=C(Nc1ccccc1C(=O)N/N=C(\c1ccccc1)c1ccccn1)c1ccccc1	12.5%
FC(F)(F)Sc1ccc(/C=C/c2cc(/C=C/c3ccc(SC(F)(F)F)cc3)n(-c3ccccc3)n2)cc1	91%
Cc1ccc(-c2nc3nc(-c4ccc(Cl)cc4)nc(N4CCCNCC4)c3o2)cc1	-56.7% (active)
CN1CCN(c2ccc(/C=C/C(=O)c3ccc(O)cc3)cc2)CC1	90.1%
COc1ccc(/C(C)=C(\c2ccc(OCCN3CCOCC3)cc2)c2ccc(OC(=O)C3CCCCC3)cc2)cc1	89.2%
CS(=O)(=O)Nc1cc(-c2ccc3ncnc(Nc4ccc(F)c(Cl)c4)c3c2)cnc1Cl	18.7%

SMILES	growth
CCOc1ccc(C(=O)Cc2ccccc2)cc1	108% and 103%
CCCc1cc(C(N)=S)ccn1	95.3%
COc1ccc(-c2ccc(-c3ccc(C(=N)N)cn3)s2)cc1Cl	-47.8% (active)
Nc1nc(CSc2n[nH]c(N)n2)nc(Nc2ccccc2)n1	99.1%
COC(=O)c1nc(-c2ccccc2)oc1S(=O)(=O)N(C)CCO	22.2%
Nc1nc(Cl)nc2c1ncn2C1OC(CO)C(O)C1O (stereo unspecified)	67%
Cc1ccc(NC(=O)c2sc3nc(C)c(C(=O)c4ccccc4)cc3c2N)cc1	55.7%
O=Nc1ccc(NO)c2ccccc12	111% and 56.5%
N=C1/C(=C2\NC3C=CC=CC3S2)C(c2ccc(Cl)cc2)C2C(=O)N(c3ccccc3)C(=S)N12 (stereo unspecified)	102%
COc1cccc(C2C(C#N)=C(N)Oc3cc(OCCCCCC[P+](c4ccccc4)(c4ccccc4)c4ccccc4)ccc32)c1 (stereo unspecified)	-21.2% (active)
C=C1CC[C@@H]2[C@](C)(COC(C)=O)[C@H](OC(C)=O)CC[C@@]2(C)[C@@H]1CC(Nc1ccc(S(=O)(=O)Nc2nccs2)cc1)C1=CCOC1=O (stereo partly specified)	3.4% (active)
CCNC(=O)Oc1ccc(/C(=C(/C)Cc2ccc(OC)cc2)c2ccc(OCCN(CC)CC)cc2)cc1	-45.2% (active)
O=C1OCC2=C1C(c1cccc(C(F)(F)F)c1)c1cc3c(cc1N2CCO)CCC3 (stereo unspecified)	7.05% (active)
O=C(Nc1ccc2ccccc2c1)c1cc2ccccc2cc1O	71.1%
CCOC(=O)c1nnn(Cc2cc(=O)oc3c2ccc2ccccc23)c1C	104%
CCC(=O)Oc1cc(Cl)c(Cl)cc1Cl	101%
COc1ccc(C(=O)c2ccc(OC)c(OC)c2OC)cc1	29.3% and 14.6%
Cn1cc(-c2nonc2-c2cn(C)c3ccc(Br)cc23)c2ccccc21	13.3%
CC(C)(C)c1cc(NC(=O)Nc2ccc(-c3cn4c(n3)sc3cc(OCCN5CCOCC5)ccc34)cc2)no1	11.9% and 33.9%

Test system: MALME-3M melanoma
Assay: as above
Conditions: 10 µM unless noted

SMILES	growth
Cc1c(C(C)(C)O)cn2ncnc(Oc3ccc(NC(=O)Nc4ccc(Cl)c(C(F)(F)F)c4)cc3)c12	51.2%
Cc1ccc(C(=O)N(CCCN)[C@@H](c2nc3cc(Cl)ccc3c(=O)n2Cc2ccccc2)C(C)C)cc1	-79% (active)
O=c1ccc2nc(-c3ccccn3)nn(-c3ccccc3)c-2c1	-20.6% (active)
COc1ccc(-c2ccc(-c3ccc(C(=N)N)cn3)o2)cc1Cl	5.7% (active)
Cc1ccc(Nc2nc(-c3cc(O)c(C)c(C)c3O)cs2)cc1	109%
COC(=O)/C=C1/SC(N2N=C(c3cccs3)CC2c2ccc(F)cc2)=NC1=O (stereo unspecified)	79.7%
COC(=O)c1[nH]nc(OC)c1C1(C(C#N)c2nc3ccccc3s2)CCCc2ccccc21 (stereo unspecified)	101%
CCOC(=O)c1c(-c2ccc(C)cc2)c(C#N)c(=O)n(-c2cccc(C(F)(F)F)c2)c1N	99.4%
COc1cc2nc3cc([N+](=O)[O-])ccc3c(NCCNCC(C)(C)O)c2cc1OC	-74.4% (active)
Cc1ccc(C(=O)Nc2ccc(CN3CCN(C)CC3)c(C(F)(F)F)c2)cc1C#Cc1cnc(N)cc1C#N	-79.2% (active)
OCCN1CCN(CC/C=C2\c3ccccc3Sc3ccc(Cl)cc32)CC1	-53.2% (active)
CCCCCCNC(=O)Oc1ccc(/C(=C(/CC)Cc2ccccc2)c2ccc(OCCCN(C)C)cc2)cc1	83.3%
O=c1cc(N/N=C/c2ccc(F)cc2)c2cc(Cl)ccc2[nH]1	98.4%
O=C(Nc1ccccc1C(=O)N/N=C(\c1ccccc1)c1ccccn1)c1ccccc1	35.1%
FC(F)(F)Sc1ccc(/C=C/c2cc(/C=C/c3ccc(SC(F)(F)F)cc3)n(-c3ccccc3)n2)cc1	98.8%
Cc1ccc(-c2nc3nc(-c4ccc(Cl)cc4)nc(N4CCCNCC4)c3o2)cc1	91.8%
CN1CCN(c2ccc(/C=C/C(=O)c3ccc(O)cc3)cc2)CC1	99%
COc1ccc(/C(C)=C(\c2ccc(OCCN3CCOCC3)cc2)c2ccc(OC(=O)C3CCCCC3)cc2)cc1	97.7%
CS(=O)(=O)Nc1cc(-c2ccc3ncnc(Nc4ccc(F)c(Cl)c4)c3c2)cnc1Cl	-15.5% (active)

SMILES	growth
CCOc1ccc(C(=O)Cc2ccccc2)cc1	101%
CCCc1cc(C(N)=S)ccn1	93.7%
COc1ccc(-c2ccc(-c3ccc(C(=N)N)cn3)s2)cc1Cl	-88% (active)
Nc1nc(CSc2n[nH]c(N)n2)nc(Nc2ccccc2)n1	104%
COC(=O)c1nc(-c2ccccc2)oc1S(=O)(=O)N(C)CCO	69.6%
Nc1nc(Cl)nc2c1ncn2C1OC(CO)C(O)C1O (stereo unspecified)	74.7% and 76.4%
Cc1ccc(NC(=O)c2sc3nc(C)c(C(=O)c4ccccc4)cc3c2N)cc1	87.6%
O=Nc1ccc(NO)c2ccccc12	118% and 69.6%
N=C1/C(=C2\NC3C=CC=CC3S2)C(c2ccc(Cl)cc2)C2C(=O)N(c3ccccc3)C(=S)N12 (stereo unspecified)	100%
COc1cccc(C2C(C#N)=C(N)Oc3cc(OCCCCCC[P+](c4ccccc4)(c4ccccc4)c4ccccc4)ccc32)c1 (stereo unspecified)	-73.3% (active)
C=C1CC[C@@H]2[C@](C)(COC(C)=O)[C@H](OC(C)=O)CC[C@@]2(C)[C@@H]1CC(Nc1ccc(S(=O)(=O)Nc2nccs2)cc1)C1=CCOC1=O (stereo partly specified)	0.4% (active)
CCNC(=O)Oc1ccc(/C(=C(/C)Cc2ccc(OC)cc2)c2ccc(OCCN(CC)CC)cc2)cc1	-17.8% (active)
O=C1OCC2=C1C(c1cccc(C(F)(F)F)c1)c1cc3c(cc1N2CCO)CCC3 (stereo unspecified)	43.9%
O=C(Nc1ccc2ccccc2c1)c1cc2ccccc2cc1O	58.5%
CCOC(=O)c1nnn(Cc2cc(=O)oc3c2ccc2ccccc23)c1C	98.5%
CCC(=O)Oc1cc(Cl)c(Cl)cc1Cl	108%
COc1ccc(C(=O)c2ccc(OC)c(OC)c2OC)cc1	51.5% and 23.2%
Cn1cc(-c2nonc2-c2cn(C)c3ccc(Br)cc23)c2ccccc21	30.2%
CC(C)(C)c1cc(NC(=O)Nc2ccc(-c3cn4c(n3)sc3cc(OCCN5CCOCC5)ccc34)cc2)no1	28.9% and 20.2%
